Test results taken from the supplement of paper PMC10849652.
The full data set covers some 7,900 targets. This sample favours those with a hit. About 0.6% of all pairs of compound and target were hits. A number with no mark means an inactive call.

Tests used:
Test in all cases: log2 fold change, soluble protein after heating vs DMSO (PISA); higher = thermal stabilisation; K562 cells, 10 uM, 30 min; active = over 0.2 and 3.5 SD of the protein, either way, in both replicates (recomputed)
saracatinib = compound: CN1CCN(CCOc2cc(OC3CCOCC3)c3c(Nc4c(Cl)ccc5c4OCO5)ncnc3c2)CC1 [saracatinib]
In short: (§1)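 Thermal stability values are relative to control samples and come from duplicates. They are expressed as log2 fold changes. For measurement, K562 cells (2×10^6 cells/mL) received 10 μM compound for 30 min, and aliquots were heated for 3 min over 48°C-58°C, pooled, and extracted at 4°C in PBS with 0.5% NP-40. Soluble protein, the supernatant after 21,000xg for 90 min, was quantified by TMTpro 16plex LC-MS/MS with equalised channel sums.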

sotrastaurin = compound: CN1CCN(c2nc(C3=C(c4c[nH]c5ccccc45)C(=O)NC3=O)c3ccccc3n2)CC1 [sotrastaurin]
In short: as §1

alvocidib = compound: CN1CC[C@H](c2c(O)cc(O)c3c(=O)cc(-c4ccccc4Cl)oc23)[C@H](O)C1 [alvocidib]
In short: as §1

Tubastatin A = compound: CN1CCc2c(c3ccccc3n2Cc2ccc(C(=O)NO)cc2)C1 [Tubastatin A]
In short: as §1

[1] = compound: CNC(=O)C1=CC=CC=C1NC2=NC(=NC=C2Cl)NC3=C(C=C(C=C3)N4CCOCC4)OC
In short: as §1

defactinib = compound: CNC(=O)c1ccc(Nc2ncc(C(F)(F)F)c(NCc3nccnc3N(C)S(C)(=O)=O)n2)cc1 [defactinib]
In short: as §1

rucaparib = compound: CNCc1ccc(-c2[nH]c3cc(F)cc4c3c2CCNC4=O)cc1 [rucaparib]
In short: as §1

[2] = compound: CNc1nc(-c2ccc3c(N)n[nH]c3c2)cc(N2C[C@@H](C(=O)NC3CCCCC3)CC[C@H]2C)n1
In short: as §1

encorafenib = compound: COC(=O)N[C@@H](C)CNc1nccc(-c2cn(C(C)C)nc2-c2cc(Cl)cc(NS(C)(=O)=O)c2F)n1 [encorafenib]
In short: as §1

[3] = compound: COC(=O)[C@H](CCSC)NC(=O)C1=C(C=C(C=C1)NC[C@H](CS)N)C2=CC=CC=C2
In short: as §1

Sequence of UniProt Q5JVF3 (Q5JVF3 whole entry, looked up): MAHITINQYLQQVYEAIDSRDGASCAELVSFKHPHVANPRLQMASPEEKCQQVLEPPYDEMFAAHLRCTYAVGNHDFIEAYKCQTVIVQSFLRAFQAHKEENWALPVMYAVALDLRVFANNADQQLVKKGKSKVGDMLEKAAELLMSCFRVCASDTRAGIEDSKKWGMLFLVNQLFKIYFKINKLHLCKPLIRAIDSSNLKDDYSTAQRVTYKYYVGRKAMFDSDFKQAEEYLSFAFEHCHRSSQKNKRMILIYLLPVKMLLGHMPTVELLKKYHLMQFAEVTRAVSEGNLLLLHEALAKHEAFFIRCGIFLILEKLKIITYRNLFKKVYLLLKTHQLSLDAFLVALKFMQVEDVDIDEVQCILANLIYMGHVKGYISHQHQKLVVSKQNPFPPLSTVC
Sequence of UniProt P29590 (P29590 whole entry, looked up): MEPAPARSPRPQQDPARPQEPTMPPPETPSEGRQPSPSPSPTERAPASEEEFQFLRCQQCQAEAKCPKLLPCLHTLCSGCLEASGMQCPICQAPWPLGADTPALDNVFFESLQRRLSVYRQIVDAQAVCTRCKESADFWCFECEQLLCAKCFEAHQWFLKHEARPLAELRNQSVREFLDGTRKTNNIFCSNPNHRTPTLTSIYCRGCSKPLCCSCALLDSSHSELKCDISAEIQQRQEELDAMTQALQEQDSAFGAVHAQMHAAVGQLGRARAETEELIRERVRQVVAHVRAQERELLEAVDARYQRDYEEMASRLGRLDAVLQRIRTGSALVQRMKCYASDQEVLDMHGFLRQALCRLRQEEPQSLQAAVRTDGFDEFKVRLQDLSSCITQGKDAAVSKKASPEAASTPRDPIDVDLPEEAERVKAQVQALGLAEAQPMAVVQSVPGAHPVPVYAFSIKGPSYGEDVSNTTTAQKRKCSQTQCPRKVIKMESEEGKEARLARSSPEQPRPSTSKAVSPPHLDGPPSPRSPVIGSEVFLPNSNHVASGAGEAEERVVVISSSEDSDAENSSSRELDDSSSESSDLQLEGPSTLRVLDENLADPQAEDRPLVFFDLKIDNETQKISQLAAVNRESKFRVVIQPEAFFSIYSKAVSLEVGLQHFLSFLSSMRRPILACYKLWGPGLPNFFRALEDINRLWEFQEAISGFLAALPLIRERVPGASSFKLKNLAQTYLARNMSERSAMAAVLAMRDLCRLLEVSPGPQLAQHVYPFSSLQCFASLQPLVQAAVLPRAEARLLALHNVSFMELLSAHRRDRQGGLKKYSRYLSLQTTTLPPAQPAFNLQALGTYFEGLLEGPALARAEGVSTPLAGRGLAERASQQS
Sequence of UniProt P15735 (P15735 whole entry, looked up): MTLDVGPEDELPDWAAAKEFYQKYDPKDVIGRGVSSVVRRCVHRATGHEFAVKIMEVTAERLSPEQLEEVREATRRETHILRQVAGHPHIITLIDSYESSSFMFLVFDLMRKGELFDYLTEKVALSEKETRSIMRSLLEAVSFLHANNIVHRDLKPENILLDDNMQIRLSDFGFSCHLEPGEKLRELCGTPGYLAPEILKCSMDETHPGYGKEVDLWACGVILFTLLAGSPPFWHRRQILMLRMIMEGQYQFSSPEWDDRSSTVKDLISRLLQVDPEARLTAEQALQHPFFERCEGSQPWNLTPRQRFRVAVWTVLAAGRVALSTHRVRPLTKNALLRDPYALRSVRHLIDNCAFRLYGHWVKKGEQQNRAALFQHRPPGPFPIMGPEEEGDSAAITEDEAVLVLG
Sequence of UniProt Q9Y478 (Q9Y478 whole entry, looked up): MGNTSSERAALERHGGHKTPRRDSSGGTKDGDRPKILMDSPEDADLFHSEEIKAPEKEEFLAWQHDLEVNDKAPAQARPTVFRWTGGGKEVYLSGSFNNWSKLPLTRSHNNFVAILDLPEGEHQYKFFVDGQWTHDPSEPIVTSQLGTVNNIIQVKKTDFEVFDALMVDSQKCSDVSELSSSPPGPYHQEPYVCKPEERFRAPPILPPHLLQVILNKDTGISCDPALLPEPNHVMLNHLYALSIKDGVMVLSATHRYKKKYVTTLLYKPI
Sequence of UniProt Q86TB9 (Q86TB9 whole entry, looked up): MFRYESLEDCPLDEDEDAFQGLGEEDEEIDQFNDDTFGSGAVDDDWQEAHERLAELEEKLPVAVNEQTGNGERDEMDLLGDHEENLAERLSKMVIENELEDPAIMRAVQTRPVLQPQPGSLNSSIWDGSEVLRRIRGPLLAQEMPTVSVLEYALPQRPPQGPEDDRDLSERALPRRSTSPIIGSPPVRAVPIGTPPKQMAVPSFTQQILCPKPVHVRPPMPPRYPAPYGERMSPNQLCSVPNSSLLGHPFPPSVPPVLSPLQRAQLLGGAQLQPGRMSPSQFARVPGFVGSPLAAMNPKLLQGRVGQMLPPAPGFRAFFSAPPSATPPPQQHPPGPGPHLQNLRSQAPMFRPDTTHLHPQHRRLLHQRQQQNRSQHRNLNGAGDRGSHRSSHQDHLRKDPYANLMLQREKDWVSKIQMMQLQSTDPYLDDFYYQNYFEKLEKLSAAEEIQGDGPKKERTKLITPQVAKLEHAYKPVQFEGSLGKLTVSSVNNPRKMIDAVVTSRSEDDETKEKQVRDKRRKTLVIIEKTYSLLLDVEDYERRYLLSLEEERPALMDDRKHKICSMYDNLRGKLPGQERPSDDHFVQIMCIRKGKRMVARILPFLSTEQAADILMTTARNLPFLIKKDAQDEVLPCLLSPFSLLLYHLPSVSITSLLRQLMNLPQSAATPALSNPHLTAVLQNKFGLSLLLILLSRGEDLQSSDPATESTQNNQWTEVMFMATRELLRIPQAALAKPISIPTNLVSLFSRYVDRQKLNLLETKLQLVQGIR
Sequence of UniProt Q6EEV4 (Q6EEV4 whole entry, looked up): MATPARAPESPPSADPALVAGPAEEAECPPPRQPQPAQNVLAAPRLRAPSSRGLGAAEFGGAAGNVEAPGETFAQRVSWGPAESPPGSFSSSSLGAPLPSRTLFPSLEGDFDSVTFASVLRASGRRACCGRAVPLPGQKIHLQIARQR
Sequence of UniProt Q93096 (Q93096 whole entry, looked up): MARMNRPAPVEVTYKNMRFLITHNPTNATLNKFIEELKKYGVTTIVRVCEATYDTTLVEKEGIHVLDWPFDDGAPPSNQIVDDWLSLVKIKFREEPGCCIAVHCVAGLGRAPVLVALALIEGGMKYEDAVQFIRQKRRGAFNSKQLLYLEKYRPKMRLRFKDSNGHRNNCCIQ
Sequence of UniProt Q29RF7 (Q29RF7 whole entry, looked up): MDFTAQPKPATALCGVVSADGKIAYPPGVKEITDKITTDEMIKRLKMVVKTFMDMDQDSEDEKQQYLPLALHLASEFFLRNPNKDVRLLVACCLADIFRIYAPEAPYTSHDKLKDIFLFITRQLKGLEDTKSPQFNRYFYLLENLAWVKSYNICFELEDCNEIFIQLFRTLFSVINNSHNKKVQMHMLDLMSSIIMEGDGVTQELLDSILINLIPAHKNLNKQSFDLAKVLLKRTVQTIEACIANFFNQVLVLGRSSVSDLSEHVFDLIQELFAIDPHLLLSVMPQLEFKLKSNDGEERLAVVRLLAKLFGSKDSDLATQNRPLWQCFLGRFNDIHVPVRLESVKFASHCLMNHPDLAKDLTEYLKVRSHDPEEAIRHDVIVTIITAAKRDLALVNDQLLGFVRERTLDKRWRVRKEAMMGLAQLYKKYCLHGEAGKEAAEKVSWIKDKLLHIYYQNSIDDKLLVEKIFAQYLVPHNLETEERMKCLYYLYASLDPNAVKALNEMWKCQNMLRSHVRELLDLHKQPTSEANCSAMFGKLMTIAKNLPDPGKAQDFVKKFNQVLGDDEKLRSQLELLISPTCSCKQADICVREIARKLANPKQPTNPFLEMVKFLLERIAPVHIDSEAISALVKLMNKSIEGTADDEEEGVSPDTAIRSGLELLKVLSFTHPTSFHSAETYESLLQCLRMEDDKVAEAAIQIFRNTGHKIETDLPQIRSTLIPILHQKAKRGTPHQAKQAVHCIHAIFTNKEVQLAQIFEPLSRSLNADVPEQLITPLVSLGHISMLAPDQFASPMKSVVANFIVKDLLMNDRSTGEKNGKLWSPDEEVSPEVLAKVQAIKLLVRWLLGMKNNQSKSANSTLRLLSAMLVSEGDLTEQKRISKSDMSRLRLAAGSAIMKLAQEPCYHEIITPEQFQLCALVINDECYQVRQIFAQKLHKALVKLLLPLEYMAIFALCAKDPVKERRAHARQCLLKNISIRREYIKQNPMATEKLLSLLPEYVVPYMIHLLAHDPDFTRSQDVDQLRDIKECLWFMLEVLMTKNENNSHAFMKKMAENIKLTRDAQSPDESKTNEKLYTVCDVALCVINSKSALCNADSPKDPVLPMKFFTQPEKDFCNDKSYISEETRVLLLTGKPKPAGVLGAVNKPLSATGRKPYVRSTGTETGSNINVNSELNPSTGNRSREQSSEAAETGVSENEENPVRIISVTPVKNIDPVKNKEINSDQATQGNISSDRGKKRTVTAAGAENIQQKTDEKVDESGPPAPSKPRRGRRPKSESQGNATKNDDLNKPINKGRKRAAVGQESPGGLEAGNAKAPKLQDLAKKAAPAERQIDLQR
Sequence of UniProt Q8NBL1 (Q8NBL1 whole entry, looked up): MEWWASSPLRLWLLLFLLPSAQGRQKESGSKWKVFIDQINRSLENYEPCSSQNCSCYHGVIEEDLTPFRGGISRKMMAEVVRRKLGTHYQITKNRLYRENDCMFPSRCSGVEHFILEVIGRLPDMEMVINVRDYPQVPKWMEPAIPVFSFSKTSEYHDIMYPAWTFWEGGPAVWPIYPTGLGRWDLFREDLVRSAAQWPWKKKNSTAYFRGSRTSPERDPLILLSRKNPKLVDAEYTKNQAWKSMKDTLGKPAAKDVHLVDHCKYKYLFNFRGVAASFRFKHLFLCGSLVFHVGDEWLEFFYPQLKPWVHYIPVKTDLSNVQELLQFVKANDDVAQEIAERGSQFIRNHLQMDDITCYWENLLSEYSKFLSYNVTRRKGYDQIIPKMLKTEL
Sequence of UniProt O95997 (O95997 whole entry, looked up): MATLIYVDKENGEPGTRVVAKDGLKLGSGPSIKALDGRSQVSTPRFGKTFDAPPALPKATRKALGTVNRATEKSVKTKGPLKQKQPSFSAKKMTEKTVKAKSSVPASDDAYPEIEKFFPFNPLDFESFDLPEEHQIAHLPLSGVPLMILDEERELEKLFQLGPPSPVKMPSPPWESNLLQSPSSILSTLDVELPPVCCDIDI

Target	log2 fold change (saracatinib)	log2 fold change (sotrastaurin)	log2 fold change (alvocidib)	log2 fold change (Tubastatin A)	log2 fold change [1]	log2 fold change (defactinib)	log2 fold change (rucaparib)	log2 fold change [2]	log2 fold change (encorafenib)	log2 fold change [3]
PML (UniProt P29590)	-0.001	-0.038	-0.005	-0.051	0.024	-0.053	-0.008	-0.031	0.005	0
PATL1 (UniProt Q86TB9)	-0.075	-0.16	-0.127	-0.001	-0.135	-0.078	0.131	0.025	0.155	-0.066
PCID2 (UniProt Q5JVF3)	-0.164	-0.22	0.012	0.006	-0.033	-0.281	0.051	0.008	-0.036	-0.101
PCK2 (UniProt Q16822)	0.021	-0.003	-0.113	-0.139	-0.006	-0.048	-0.009	0.015	-0.007	0.01
PTTG1 (UniProt O95997)	-0.061	-0.004	0.004	0.141	-0.145	-0.029	-0.145	-0.088	-0.001	0.031
PNPLA8 (UniProt Q9NP80)	0.022	0.052	0.037	-0.009	-0.021	-0.051	0.038	-0.016	0.026	-0.01
PSMC2 (UniProt P35998)	-0.024	-0.03	0.046	-0.01	-0.014	0.061	0.033	0.035	0.018	0.001
POGLUT1 (UniProt Q8NBL1)	-0.124	0	0.06	0.009	-0.004	0.039	0.069	-0.063	0.015	0.042
PSMB6 (UniProt P28072)	-0.027	-0.017	0.115	0.019	-0.022	0.089	-0.043	0.011	0.03	0.017
PDS5B (UniProt Q9NTI5)	-0.134	0.039	-0.097	0.14	-0.169	-0.101	-0.088	0.014	0	0.032
PRPF40A (UniProt O75400)	-0.026	-0.099	-0.171	0.103	-0.197	-0.219	0.029	-0.03	0.026	-0.024
PHKG2 (UniProt P15735)	0.002	-0.071	-0.069	0.029	0.167	0.026	-0.032	0.1	0.181	-0.025
POLR2G (UniProt P62487)	0.041	-0.016	0.328 (active)	-0.045	0.003	0.154	0.039	0.042	-0.016	-0.03
PJA2 (UniProt O43164)	-0.057	-0.014	0.054	0.061	-0.013	-0.003	0.004	-0.053	-0.003	0.049
PRKCE (UniProt Q02156)	-0.02	-0.425 (active)	-0.143	-0.052	0.075	-0.133	-0.043	0.006	0.037	-0.06
PTP4A1 (UniProt Q93096)	-0.058	0.061	-0.34 (active)	0.036	0.02	-0.447 (active)	-0.038	0.04	-0.027	0.029
POLR2M (UniProt Q6EEV4)	0.011	-0.015	-0.178	-0.131	0.097	-0.081	-0.145	-0.084	-0.047	0.026
PSME4 (UniProt Q14997)	-0.006	-0.035	-0.051	0.025	-0.027	0.037	-0.023	0.067	0.066	-0.029
PRIM1 (UniProt P49642)	-0.109	-0.111	-0.007	0.042	0.116	-0.107	0.084	0.051	0.153	-0.082
PRKAR1A (UniProt P10644)	-0.067	0.105	0.121	0.007	0.366	0.14	0.13	0.005	0.073	-0.069
PSMD12 (UniProt O00232)	-0.024	-0.029	0.026	0.04	0.033	0.048	0.014	0.054	0.031	-0.032
PSMD1 (UniProt Q99460)	-0.033	-0.064	0.051	0.016	0	0.087	-0.003	0.048	0.062	0.018
POLD3 (UniProt Q15054)	-0.035	-0.131	-0.229	0.137	0.01	-0.225	0.018	0.042	0.082	-0.047
PLIN2 (UniProt Q99541)	-0.033	-0.243	0.01	0.015	0.026	-0.006	-0.012	-0.001	0.002	0.047
PRKAB1 (UniProt Q9Y478)	0.077	0	-0.041	0.087	-0.117	-0.037	0.011	-0.02	0.028	-0.021
PDS5A (UniProt Q29RF7)	-0.094	-0.62 (active)	-0.122	-0.235	0.051	-0.045	-0.025	0.053	0.028	0.006
PIP4P2 (UniProt Q8N4L2)	0.056	-0.003	-0.048	0.072	-0.007	0.004	-0.003	-0.106	-0.04	0.093
